# Measured values from the supplement of paper PMC4723716.
# Several values for one entry are separate records, joined by “and”; a condition that tells them apart may be missing. Equal entries are not always repeated. ± gives the uncertainty stated by the source. In all, about 9,900 compounds were measured (“viability index relative to DMSO control”: median about 1, lowest 2% from about 0.85 on). Shown is part of a subset that was picked to be rich in the lowest values.
# System: Plasmodium falciparum NF54 stage V gametocytes
# Assay: viability index relative to DMSO control (fraction); higher = less gametocyte killing
# Conditions: 2.5 µM, incubation time: 72 h
# Procedure: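 Broad DOS informer set and blood-stage-active DOS compounds screened in duplicate at 2.5 µM against P. falciparum NF54 stage V gametocytes with the serum-free one-step SaLSSA (1536-well): 72 h at 37 °C under low oxygen, then saponin lysis and MitoTracker Red CMXRos staining, with high-content imaging. Viability index = viable-object count divided by the plate mean of DMSO wells (0 = killed, about 1 = inactive).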
# [1] = library set: Broad Institute DOS
# [2] = library set: Broad Institute Blood Stage
smiles,measurement,setting,value
CCc1cnc(N2[C@H](C#N)[C@@H](c3ccc(-c4cccc(F)c4)cc3)[C@@H]2CO)s1,viability index,[1],1.12 ± 0.11
COc1cccc(S(=O)(=O)N(C)C[C@H]2OCc3ccccc3-c3c(n(C)c4ccccc34)C(=O)N([C@H](C)CO)C[C@H]2C)c1,viability index,[1],0.952 ± 0.034
CC(C)C#Cc1ccc([C@@H]2[C@@H](CO)N3C(=O)CN(C(=O)Cc4ccccc4)C[C@H]23)cc1,viability index,[1],1.04 ± 0.039
Cc1cccc(-c2ccc([C@@H]3[C@@H](CO)N4CCCCN(S(=O)(=O)c5ccccc5F)C[C@H]34)cc2)c1,viability index,[1],0.537 ± 0.053
COc1ccc(S(=O)(=O)N(C)C[C@H]2OCCCC[C@H](C)Oc3ccc(NC(=O)Cc4ccccc4)cc3C(=O)N([C@@H](C)CO)C[C@H]2C)cc1,viability index,[1],0.791 ± 0.031
COCC(=O)N1C[C@@]2(C1)CN(Cc1ccc3OCOc3c1)[C@H](CO)c1c2c2ccc(OC)cc2n1C,viability index,[1],0.938 ± 0.068
Cc1noc(C)c1NC(=O)N(C)C[C@@H]1OCc2cnnn2CCCC(=O)N([C@H](C)CO)C[C@@H]1C,viability index,[1],1.09 ± 0.08
C[C@H](CO)N1C[C@H](C)[C@H](CN(C)C(=O)Nc2cccc3ccccc23)Oc2ncccc2C1=O,viability index,[1],0.826 ± 0.021
CO[C@H]1CN(C)C(=O)c2cc(NC(=O)C3CCCCC3)ccc2OC[C@H](C)N(Cc2cccnc2)C[C@H]1C,viability index,[1],1.037 ± 0.0049
C[C@@H]1CN([C@@H](C)CO)C(=O)CCCn2nncc2CO[C@H]1CN(C)S(=O)(=O)c1ccc(Oc2ccccc2)nc1,viability index,[1],1 ± 0.074
COc1cccc(C#Cc2ccc([C@H]3[C@@H](CO)N(C(=O)C4CCCC4)[C@H]3C#N)cc2)c1,viability index,[2],0.882 ± 0.054
COc1cccc(-c2ccc([C@@H]3[C@@H]4CN(S(=O)(=O)Cc5ccccc5)C[C@H]3N4)cc2)c1,viability index,[1],0.808 ± 0.031
Cc1noc(C)c1NC(=O)Nc1ccc2c(c1)C(=O)N(C)[C@H]1CC[C@H](CC(=O)Nc3ccc4c(c3)CCCC4)O[C@@H]1CO2,viability index,[1],1.086 ± 0.0014
COc1ccc2c3c([C@@H](CO)N(Cc4nccs4)C[C@]33CCN(CC3)C(=O)CN(C)C)n(C)c2c1,viability index,[1],0.905 ± 0.039
O=C(C[C@H]1CC[C@H](NC(=O)C2CC2)[C@@H](CO)O1)Nc1ccccc1,viability index,[1],0.981 ± 0.031
O=C(C[C@H]1CC[C@H]2NC[C@@H](O)COC[C@@H]2O1)N1CCc2ccccc2C1,viability index,[1],1.03 ± 0.049
O=C(NC[C@@H]1[C@H](c2ccccc2)[C@H](CO)N1Cc1ccccn1)C1CCCC1,viability index,[1],0.684 ± 0.14
CO[C@H]1CN(C)C(=O)c2ccc(NC(=O)c3cc(C)on3)cc2OC[C@H](C)NC[C@H]1C,viability index,[1],0.98 ± 0.029
Cc1ccccc1-c1ccc([C@@H]2[C@@H]3CN(Cc4cocn4)C[C@H]2N3)cc1,viability index,[1],0.949 ± 0.05
CO[C@@H]1CN(C)C(=O)c2ccc(NC(=O)NC(C)C)cc2OC[C@@H](C)N(Cc2ccc(-c3ccccn3)cc2)C[C@H]1C,viability index,[1],1.03 ± 0.023
O=C(C[C@@H]1CC[C@@H](NS(=O)(=O)c2ccc(F)cc2)[C@H](CO)O1)N1CCN(c2ccccc2)CC1,viability index,[1],1.05 ± 0.087
C[C@@H]1CN([C@@H](C)CO)C(=O)CCCn2cc(nn2)CO[C@@H]1CN(C)S(=O)(=O)c1cn(C)cn1,viability index,[1],1.07 ± 0.062
Cc1ccc(S(=O)(=O)Nc2ccc3c(c2)C(=O)N([C@@H](C)CO)C[C@@H](C)[C@@H](CN(C)S(=O)(=O)c2cccs2)OCCCC[C@@H](C)O3)cc1,viability index,[1],1.13 ± 0.23
COc1ccc(NC(=O)N2CCCCN3[C@@H](CO)[C@@H](c4ccc(-c5ccccc5F)cc4)[C@@H]3C2)cc1,viability index,[1],0.993 ± 0.011
COc1cccc(C#Cc2ccc([C@@H]3[C@@H](CO)N4C(=O)CN(C(=O)Cc5cccnc5)C[C@H]34)cc2)c1,viability index,[1],1.01 ± 0.084
COc1ccc2c3c([nH]c2c1)[C@@H](CO)N(C[C@]31CCN(Cc2ccccc2Cl)CC1)S(=O)(=O)c1cn(C)cn1,viability index,[1],0.955 ± 0.018
CC(C)NC(=O)Nc1cccc2c1O[C@H](CN(C)C(=O)Nc1ccccc1)[C@@H](C)CN([C@H](C)CO)C2=O,viability index,[1],0.975 ± 0.13
COc1ccccc1C#Cc1ccc([C@@H]2[C@@H](CO)N(C(=O)C3CCC3)[C@H]2C#N)cc1,viability index,[1],1.06 ± 0.047
O=C(C[C@@H]1C[C@@H]2c3cc(NS(=O)(=O)c4ccc(F)cc4)ccc3O[C@@H]2[C@H](CO)O1)N1CCc2ccccc2C1,viability index,[1],1.13 ± 0.069
OC[C@H]1[C@@H](c2ccc(C3=CCCC3)cc2)[C@@H]2CN(Cc3ccncc3)CCCCN12,viability index,[1],0.845 ± 0.14
CC(=O)N1[C@H](CO)[C@@H](c2ccccc2)C12CN(S(=O)(=O)c1ccccc1)C2,viability index,[1],1.11 ± 0.03
C[C@@H]1CN([C@H](C)CO)C(=O)c2ccccc2-c2ccccc2CO[C@@H]1CN(C)Cc1cccc(C(=O)O)c1,viability index,[1],0.958 ± 0.11
CN1C[C@@H](O)COC[C@H]2O[C@H](CC(=O)NC3CCCC3)CC[C@@H]21,viability index,[1],1.05 ± 0.064
O=C(c1ccncc1)N1CC2(C1)[C@H](c1ccccc1)[C@@H](CO)N2CC1CC1,viability index,[1],1.08 ± 0.016
CCN(C[C@@H]1N[C@@H](CO)[C@H]1c1ccc(-c2ccc(F)cc2)cc1)C(=O)CN(C)C,viability index,[1],0.711 ± 0.021
COc1ccc(S(=O)(=O)Nc2ccc3c(c2)C(=O)N([C@H](C)CO)C[C@@H](C)[C@H](CN(C)S(=O)(=O)c2ccc(Cl)cc2)OCCCC[C@H](C)O3)cc1,viability index,[1],0.823 ± 0.033
COc1ccc(S(=O)(=O)Nc2ccc3c(c2)C(=O)N([C@@H](C)CO)C[C@@H](C)[C@@H](CN(C)S(=O)(=O)c2ccc(Cl)cc2)OCCCC[C@@H](C)O3)cc1,viability index,[1],0.77 ± 0.046
CC(C)NC(=O)Nc1ccc2c(c1)C(=O)N(C)[C@@H]1CC[C@H](CC(=O)NCc3ccc(F)cc3)O[C@@H]1CO2,viability index,[1],1.11 ± 0.047
C/C=C/c1ccc2n(c1=O)C[C@H]1[C@H](CO)[C@@H](C(=O)Nc3nccs3)N(Cc3cc(F)ccc3F)[C@@H]21.C/C=C\c1ccc2n(c1=O)C[C@H]1[C@H](CO)[C@@H](C(=O)Nc3nccs3)N(Cc3cc(F)ccc3F)[C@@H]21,viability index,[1],1.07 ± 0.056
COc1ccccc1C#Cc1ccc([C@H]2[C@H](C#N)N(C(=O)C3CCC3)[C@H]2CO)cc1,viability index,[1],1.02 ± 0.025
CO[C@H]1CN(C)C(=O)c2cc(NS(=O)(=O)CC(F)(F)F)ccc2OC[C@@H](C)NC[C@H]1C,viability index,[1],1.07 ± 0.0046
COc1ccccc1NC(=O)N1C[C@@H]2N[C@H](C1)[C@@H]2c1ccc(/C=C/c2ccccc2)cc1,viability index,[1],0.571 ± 0.027
O=C(Nc1cc(F)ccc1F)N1CCCCN2[C@@H](CO)[C@@H](c3ccc(C4=CCCCC4)cc3)[C@@H]2C1,viability index,[1],0.818 ± 0.063
COc1ccc2c3c([C@H](CO)N(Cc4nccs4)C[C@]33CCN(CC4CCCC4)CC3)n(C)c2c1,viability index,[1],0.841 ± 0.028
NCC[C@H]1CC[C@H](NS(=O)(=O)c2ccc(Cl)cc2)[C@H](CO)O1,viability index,[1],0.803 and 1.11
CO[C@H](CN(C)C(=O)c1cnccn1)[C@H](C)CN([C@H](C)CO)S(=O)(=O)c1ccccc1,viability index,[1],0.948 ± 0.067
CN1C(=O)c2cc(NC(=O)C3CCOCC3)ccc2OC[C@@H]2O[C@H](CC(=O)NCc3ccccc3F)CC[C@H]21,viability index,[1],1.04 ± 0.032
Cc1noc(C)c1NC(=O)N(C)C[C@H]1Oc2ccc(NC(=O)Cc3cn(C)c4ccccc34)cc2CC(=O)N([C@H](C)CO)C[C@@H]1C,viability index,[1],1.04 ± 0.045
C[C@@H]1CN([C@H](C)CO)C(=O)c2cc(C#Cc3ccccc3)cnc2O[C@H]1CN(C)C(=O)c1ccccc1,viability index,[1],0.965 ± 0.019
COc1cccc(S(=O)(=O)N(C)C[C@H]2Oc3cc(Br)ccc3S(=O)(=O)N([C@@H](C)CO)C[C@H]2C)c1,viability index,[1],0.978 ± 0.026
CN(C)C(=O)c1cccc(-c2ccc([C@@H]3[C@@H]4CN(Cc5ccccc5F)C[C@H]3N4)cc2)c1,viability index,[1],0.977 ± 0.016
Cc1ccc(S(=O)(=O)N(C)C[C@H]2Oc3cc(C#CC4CCCC4)ccc3S(=O)(=O)N([C@@H](C)CO)C[C@H]2C)cc1,viability index,[1],0.713 ± 0.03
COc1ccccc1CNC(=O)C[C@@H]1C[C@@H]2c3cc(NC(=O)C4CCC4)ccc3O[C@@H]2[C@@H](CO)O1,viability index,[1],1.01 ± 0.015
NCC[C@@H]1CC[C@@H](NS(=O)(=O)c2ccc(Cl)cc2)[C@@H](CO)O1,viability index,[1],1.02 and 1.13
OC[C@@H]1Nc2ccc(C3=CCCCC3)cc2[C@@H]2[C@H]1CCN2Cc1nccs1,viability index,[1],1.06 ± 0.059
O=C(Nc1ccc(F)cc1)N1CC(=O)N2[C@H](CO)[C@H](c3ccc(-c4cccc(F)c4)cc3)[C@H]2C1,viability index,[1],1.05 ± 0.019
N#Cc1cccc(-c2ccc3c(c2)[C@H]2[C@H](CCN2S(=O)(=O)c2ccc(F)cc2)[C@@H](CO)N3)c1,viability index,[1],0.949 ± 0.023
C[C@H](CO)N1C[C@H](C)[C@@H](CN(C)C(=O)Nc2cccc(Cl)c2Cl)OCc2ccccc2-c2ccccc2C1=O,viability index,[1],0.845 ± 0.043
C/C=C/c1ccc([C@H]2[C@H]3CNC[C@@H]2N3S(=O)(=O)Cc2ccccc2)cc1,viability index,[1],1.06 ± 0.047
COCC(=O)N1CC[C@@]2(CC1)CN([C@@H](CO)c1[nH]c3cc(OC)ccc3c21)S(C)(=O)=O,viability index,[1],1.09 ± 0.06
Cc1ccc(S(=O)(=O)N(C)C[C@@H]2Oc3c(NS(C)(=O)=O)cccc3C(=O)N([C@H](C)CO)C[C@@H]2C)cc1,viability index,[1],0.939 ± 0.13
Cc1ccc(OC(=O)N(C)C[C@@H]2OCc3ccccc3-c3ccccc3C(=O)N([C@H](C)CO)C[C@@H]2C)cc1,viability index,[1],0.993 ± 0.036
C/C=C/c1ccc2c(c1)[C@@H]1[C@@H](CCN1C(=O)C1CCCC1)[C@H](CO)N2,viability index,[1],1.06 ± 0.045
CC(C)CC#Cc1ccc([C@@H]2[C@@H](CO)N3CCCCN(C(=O)Nc4ccccc4)C[C@@H]23)cc1,viability index,[1],1 ± 0.15
O=S(=O)(c1ccccc1)N1CCCCN2[C@H](CO)[C@H](c3ccc(C#CC4CCCC4)cc3)[C@H]2C1,viability index,[1],0.8253 ± 0.0077
COc1ccc2c3c([C@@H](CO)N(C[C@]33CN(C3)C(=O)Nc3cccc(F)c3)C(=O)C3CCOCC3)n(C)c2c1,viability index,[1],1.06 ± 0.05
C[C@@H]1CN([C@@H](C)CO)C(=O)c2cccc(NC(=O)c3ccc(-c4nccs4)cc3)c2O[C@@H]1CN(C)C(=O)Nc1cccc2ccccc12,viability index,[2],0.784 ± 0.023
C[C@@H]1CN([C@H](C)CO)C(=O)c2ccccc2-c2ccccc2CO[C@@H]1CN(C)Cc1cccc2c1OCCCO2,viability index,[1],0.941 ± 0.019
CO[C@H]1CN(C)C(=O)c2cc(NC(=O)c3ccc(F)cc3)ccc2OC[C@@H](C)N(C(=O)CC2CC2)C[C@H]1C,viability index,[1],1.099 ± 0.004
O=S(=O)(c1ccccc1)N1CCCCN2[C@H](CO)[C@@H](c3ccc(C#CC4CCCC4)cc3)[C@@H]2C1,viability index,[1],1.01 ± 0.026
